Bioassay records: PubChem BioAssay, National Center for Advancing Translational Sciences (NCATS)
Only some compounds are listed: those with a hit (about 2.6% of all), similar ones and a draw of the others.
AmpC nodet inh – blocks E. coli AmpC beta-lactamase in absence of detergent. P00811. AmpC nitrocefin hydrolysis, absorbance 480 nm, no detergent. Potency, µM (top dose mostly 28.7 µM), inactives show at the top dose activity change, negative = inhibition. actives 1.8% (n = 71,000). AID 585; also: % of control where 0% means no effect
Target sequence (P00811 whole entry, looked up): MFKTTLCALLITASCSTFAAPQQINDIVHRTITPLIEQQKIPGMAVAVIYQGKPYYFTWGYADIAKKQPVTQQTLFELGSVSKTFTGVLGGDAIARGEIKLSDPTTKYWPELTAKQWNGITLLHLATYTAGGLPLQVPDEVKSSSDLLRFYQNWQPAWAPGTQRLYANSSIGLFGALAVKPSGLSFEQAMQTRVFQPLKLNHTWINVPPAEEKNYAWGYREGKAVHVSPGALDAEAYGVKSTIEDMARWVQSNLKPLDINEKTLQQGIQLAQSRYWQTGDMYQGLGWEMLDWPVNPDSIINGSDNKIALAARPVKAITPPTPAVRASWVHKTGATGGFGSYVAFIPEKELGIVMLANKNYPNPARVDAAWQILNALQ
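AmpC, 20 mM phosphate pH 7.0; 15 min cpd preinc, RT; start with nitrocefin (800 uM stock); A480 kinetic read, 20 s intervals, 4 min. No-enzyme wells = negative control.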
SmPrx2 inh – inhibitors of Schistosoma mansoni peroxiredoxin 2; S. mansoni Prx2 activity coupled to TGR/GSH (TGR is thioredoxin glutathione reductase), NADPH fluorescence loss, qHTS; Potency, µM; actives 0.07% (n = 65,000); AID 448
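Prx2 inhibition was measured as reduced NADPH consumption when electrons flowed from NADPH through TGR and glutathione to Prx2 and H2O2. Plates were read kinetically over 8 min; enzyme reagents were held at 4 deg C during dispensing.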
LT uptake inh – anthrax lethal toxin internalization inhibition. Cells, anthrax lethal toxin internalization, FRET ratio (460/530). Potency, µM (titrated, usually from 40 µM), for inactives: at the top dose activity change, negative = inhibition, most hits filed as inhibitors. actives 0.67% (n = 70,000). AID 912; also: % is scaled to controls: 0 for no effect and ±100 for the full control effect; nearly all actives have a fitted effect of over 50% in size
AmpC inh det – inhibitors of E. coli AmpC beta-lactamase with detergent. P00811. purified AmpC, nitrocefin hydrolysis with detergent. Potency, µM (doses to about 28.7 µM), without a hit: at the top dose activity change, negative = inhibition. actives 0.09% (n = 71,000). AID 584; active = well fitted curve in the direction sought with a large enough effect; inconclusive = small, poorly fitted or top-dose-only effect; also: % is scaled to controls: 0 for no effect and ±100 for the full control effect
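E. coli AmpC (5.3 nM) in 20 mM phosphate pH 7.0 with 0.01% Triton X-100, preincubated 15 min RT with compound; nitrocefin (2 uL of 800 uM stock) hydrolysis followed by 480 nm absorbance every 20 s over 4 min.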
Numbers without * were called inactive; ? = inconclusive; nt = not tested or not shown; [ ] = dose if it differs, or a comment. Unless noted, calls follow the shape of the full dose curve. Potency is read from the fitted curve at half-maximal effect.

SMILES | AmpC nodet inh | SmPrx2 inh | LT uptake inh | AmpC inh det
CCCCn1c(NCc2ccccc2O)nc2ccccc21 | 4µM*[single pt active] | >57 | -13% | 14%
CCCN1C(=O)c2cc(C(=O)NC3CCCC3)ccc2C1O (configuration not stated) | 4µM*[single pt active] | >57 | -10% | 13%
Cc1cc(C(=O)CSc2nn(-c3ccccc3)c(=S)s2)c(C)n1Cc1ccco1 | 13µM* | >57 | ? | -1%
C[C@H]1CC[C@@H]2[C@@H](C)C(=O)O[C@H]3O[C@@]4(C)CC[C@@H]1[C@]32OO4 | 6% | >57 | ? | -1%
O=C1[C@H]2[C@H]3[C@H](O)[C@H](O)C/C(=N/OC[C@@H](O)COCc4ccco4)[C@H]3CC[C@@H]2C(=O)N1c1cccc(Oc2ccccc2)c1 | nt | nt | 2%[8 µM] | nt
O=C(Nc1ccc2c(c1)OCO2)c1cc2ncc(Br)cn2n1 | 16µM*[single pt active] | >57 | 3% | 25%
CC(=O)O[C@H]1CC[C@H]2[C@@H]3CCC4=C[C@@H](C5SCCS5)[C@H](OC(C)=O)C[C@]4(C)[C@H]3CC[C@@]12C | 1%[5.75 µM] | >57 | -22%[8 µM] | 13%[5.75 µM]
CC(=O)N[C@H](c1ccccc1)[C@@]1(C)C[C@@H]1[C@@H](C)C(=O)Nc1ccc2ccccc2c1 | 90% | >57 | ? | 1%
CCOC(=O)c1ccc(NC2c3ccccc3C(=O)N2c2cccnc2)cc1 (configuration not stated) | 62% | >57 | -5% | 11%
CCSc1nnc(Cn2c(=O)sc3ccccc32)n1C | 4µM*[single pt active] | >57 | -6% | 14%
Cc1cc(NC(=O)CSc2nc(-c3ccc(F)cc3)cs2)no1 | -13% | >57 | -2% | -3%
O=C(Nc1ccc2c(c1)OCCO2)c1ccco1 | 3% | >57 | 10µM* | 9%
COc1cc2c(cc1OC)[C@@]13CCN4CC5=CCO[C@H](CC(=O)O)[C@@H]([C@H]1N2)[C@H]5C[C@H]43 | 6%[5.75 µM] | >57 | ? | -3%[5.75 µM]
O=C(/C=C\c1ccc(O)c(O)c1)O[C@H]1C[C@@](O)(C(=O)O)C[C@H](O)[C@@H]1O | 4% | >57 | ? | -2%
O=C(O)[C@@H]1Cc2c([nH]c3ccccc23)[C@@H](CCCCO)N1 | 2%[5.75 µM] | >57 | -6%[8 µM] | -3%[5.75 µM]
COc1ccc(Br)cc1C1CC(=O)N2CN(Cc3ccccc3)CSC2=C1C#N (configuration not stated) | 2µM* | >57 | ? | 9%
COc1ccc(NC(=O)CC2Oc3ccccc3NC2=O)cc1 (configuration not stated) | 4µM*[single pt active] | >57 | -5% | 9%
CC(C)(C)n1nc2c(c1NC(=O)COc1ccc(Cl)cc1)CSC2 | 13µM* | >57 | ? | -2%
Cn1nc(-c2ccc(Cl)cc2)c2cc(C(=O)N3CCN(C(=O)c4ccco4)CC3)sc21 | 4µM*[single pt active] | nt | -10% | 13%
CC(=O)Nc1ccc(C(=O)CCl)cc1 | -9% | nt | 13µM* | 9%
Cc1cc(N=Cc2c(O)n(-c3ccc4c(c3)OCO4)c(=O)c3ccccc23)ccn1 | 111% | >57 | 7.9µM* | 9%
CC(C)(O)C(=O)O | -3% | nt | -2% | 4%
COc1ccc2c(c1)OC13CCN(C)CC1C2C(C(=O)c1ccc(F)cc1)C(=O)N3 (configuration not stated) | 4µM*[single pt active] | >57 | -18% | 16%
O=C(Cc1c[nH]c2ccccc12)Nc1nc2ccccc2[nH]1 | 7.9µM* | >57 | -2% | 2%
Cc1c(C)n(C)c2ccc(C(=O)NCc3cccs3)cc12 | 4µM*[single pt active] | >57 | ? | 15%
SMILES | AmpC nodet inh | SmPrx2 inh | LT uptake inh | AmpC inh det
CC(C)[C@@H](OCc1ccccc1)[C@H](C)/C=N\OC[C@@H](O)COCc1ccco1 | nt | nt | -8%[8 µM] | nt
COc1ccc(CCNc2ncnc3c2oc2ccccc23)cc1OC | 59% | >57 | ? | -3%
Cc1nnc(N2C(=O)C(O)=C(C(=O)c3ccco3)C2c2ccc(F)cc2)s1 (configuration not stated) | 4µM*[single pt active] | >57 | -5% | 12%
CCNc1nc(C)cc(COC)c1C#N | 9% | nt | 0% | 11%
C[C@@H]1O[C@@H](O[C@H]2C[C@@H](O)[C@]3(CO)[C@@H]4[C@@H](O)C[C@]5(C)[C@H]([C@@H]6COC(=O)C6)CC[C@@]5(O)[C@H]4CC[C@@]3(O)C2)[C@H](O)[C@H](O)[C@@H]1O | 7% | >26 | ? | 2%
N#Cc1c(NC(=O)Cn2c(=O)oc3ccccc32)oc(-c2ccccc2)c1-c1ccccc1 | 13µM* | >57 | 10µM* | 1%
CC(C)(O)[C@H]1[C@H]2OC(=O)[C@@H]1[C@]1(O)C[C@H]3O[C@]34C(=O)O[C@H]2[C@]14C (tested in a mixture with another compound) | 6% | >57 | 2% | -4%
Cc1cc(NC(=O)CSc2ncnc3sc4c(c23)CCC(C)C4)no1 (configuration not stated) | 5µM* | >57 | -1% | -4%
COC1=C[C@H]2[C@@H]3Cc4ccc(OC)c(O)c4[C@@]2(CCN3C)CC1=O | -6% | >57 | ? | 1%
Clc1ccc(-n2nnnc2Sc2ncnc3sccc23)cc1 | -8% | ? | 6.3µM* | -5%
CCCc1cc(C(=O)Nc2sc(C)c(C)c2C(=O)OCC)no1 | 4µM*[single pt active] | >57 | ? | 21%
